Measured values reported in PubChem BioAssay AID372 (MTDP, 2006).
Out of some 100,000 compounds screened, about 770 (0.77%) were called active. Rule as the data show it: active = inhibition above about 50%; inactive = the rest. This excerpt belongs to a sample that is enriched for actives.

target: Gag-Pol polyprotein (Human immunodeficiency virus type 1 group M subtype B (isolate HXB2)) (UniProt P04585); assay: RNase H inhibition, HIV 1 Gag Pol polyprotein, FRET biochemical assay, screening (AID 372); settings: HIV-1 RT RNase H, FRET RNA/DNA substrate fluorescence; at 10 µM; hits give high values

Row | Structure (SMILES) | inhibition
1 | CCOc1ccc(C(=O)Nc2cccc(S(N)(=O)=O)c2)cc1Br | 4% (inactive)
2 | Cc1cc(=O)oc2cc3occ(-c4ccccc4)c3cc12 | 57% (active)
3 | CC12C=CC(O1)C1C(=O)N(c3ccc([N+](=O)[O-])cc3)C(=O)C12 (stereo not drawn) | 11% (inactive)
4 | COC(=O)c1c(NC(=O)c2cc(-c3ccc(Cl)s3)nc3ccccc23)sc2c1CCC(C(C)(C)C)C2 (stereo not drawn) | 1% (inactive)
5 | Cc1ccc(/C=C2\SC(=S)N(CCC(=O)Nc3nccs3)C2=O)cc1 | 51% (active)
6 | Cc1ccc(C(=O)c2cccc(C(=O)c3ccc(C)c(C)c3)c2)cc1C | 8% (inactive)
7 | N=C1S/C(=C\c2ccc(-c3ccc(F)cc3)o2)C(=O)N1c1ccc2c(c1)OCO2 | 52% (active)
8 | Cn1ccnc1SCC(=O)n1c2c(c3ccccc31)CCCC2 | 0% (inactive)
9 | CSc1nc2ccccc2n1CCOc1ccc(C)cc1 | 8% (inactive)
10 | O=Cc1cccc(OCc2ccc(Cl)cc2Cl)c1 | 32% (inactive)
11 | O=C(Nc1cccc(Cl)c1)Nc1cc(Cl)ccc1Cl | 0% (inactive)
12 | CCOC(=O)N1CCN(CCC(=O)Nc2ccc3c(c2)OCO3)CC1 | 16% (inactive)
13 | O=C(N/N=C/c1ccc(/C=N/NC(=O)c2ccc([N+](=O)[O-])cc2)cc1)c1ccc([N+](=O)[O-])cc1 | 0% (inactive)
14 | CC(=O)c1cccc(NC(=O)C2CCCCC2)c1 | 0% (inactive)
15 | CCOc1ccc2ccccc2c1/C=N/NC(=O)CN1CCOCC1 | 9% (inactive)
16 | O=C1/C(=C/c2ccc(O)c(O)c2)SC(=S)N1c1cccc(F)c1 | 84% (active)
17 | Cc1cccc(OCC(=O)Nc2ccc3oc(-c4cccc(I)c4)nc3c2)c1 | 22% (inactive)
18 | Cc1cc([N+](=O)[O-])ccc1-c1ccc(/C=C2/C(=O)NC(=O)N(c3ccccc3)C2=O)o1 | 17% (inactive)
19 | CCCC(C)C(=O)Nc1cccc(C)c1C (stereo not drawn) | 10% (inactive)
20 | COc1ccc2ccccc2c1C=Nc1ccc(C)cc1O | 27% (inactive)

Row | Structure (SMILES) | inhibition
21 | CCOC(=O)C1=C(C)N=c2s/c(=C\c3cc(Br)c(OC)c(OC)c3)c(=O)n2C1c1ccc(OC)c(OC)c1 (stereo not drawn) | 18% (inactive)
22 | COc1cc(/C=C2/SC(N)=NC2=O)ccc1OCc1ccccc1[N+](=O)[O-] | 39% (inactive)
23 | CCOc1cc(/C=N/NC(=O)c2ccncc2)ccc1OC(=O)c1ccco1 | 5% (inactive)
24 | CCOc1cc(/C=N/n2cnnc2)cc(Cl)c1OCCOc1cc(C)ccc1C(C)C | 10% (inactive)
25 | CCc1c(C#N)c(N)nc(SCC(=O)c2ccc(Cl)c(Cl)c2)c1C#N | 14% (inactive)
26 | COc1cccc(N=Cc2c(O)ccc3ccccc23)c1 | 13% (inactive)
27 | CCOc1cc(C(=S)N2CCCCC2)cc(Br)c1O | 56% (active)
28 | COc1ccc(-c2ccccc2)cc1NCc1c2ccccc2cc2ccccc12 | 2% (inactive)
29 | Oc1ccc(C=Nc2ccc(Cl)c(Cl)c2)cc1O | 17% (inactive)
30 | Cc1nc(SCC(=O)c2ccc(O)c(O)c2)c(C#N)c(CC(C)C)c1C(N)=O | 51% (active)
31 | C#CCOc1ccc(/C=C2/C(=O)NC(=O)N(c3ccccc3F)C2=O)cc1 | 0% (inactive)
32 | COc1ccc(-c2nnc(NC(C)=O)s2)cc1 | 0% (inactive)
33 | CC(=O)Nc1ccc(N2C(=O)c3cccc4c(C(=O)c5ccccc5)ccc(c34)C2=O)cc1 | 20% (inactive)
34 | CCOC(=O)/C(=N/Nc1cccc(C)c1)c1csc(N)n1 | 10% (inactive)
35 | CCc1ccc(N2C(=O)NC(=O)/C(=C\c3ccc(I)o3)C2=O)cc1 | 11% (inactive)
36 | O=C(COc1ccccc1[N+](=O)[O-])Nc1ccc2oc(-c3cccc4ccccc34)nc2c1 | 13% (inactive)
37 | Nc1c2c(cc3ccccc13)C(=O)c1ccccc1C2=O | 46% (inactive)
38 | O=C1NC(=S)S/C1=C\c1cn(Cc2ccc(Cl)cc2)c2ccccc12 | 31% (inactive)
39 | Cc1ccc(-n2nc3cc(C)c(NC(=O)/C=C/c4cccc([N+](=O)[O-])c4)cc3n2)cc1 | 12% (inactive)
40 | O=C(C[n+]1cccc(NC(=O)c2ccccc2)c1)c1ccc2c(c1)Cc1ccccc1-2 | 24% (inactive)

Row | Structure (SMILES) | inhibition
41 | CS(=O)(=O)N(Cc1ccc(C(=O)Nc2ccccc2C(=O)O)cc1)c1ccccc1 | 4% (inactive)
42 | CC(C)=NNC(=O)Sc1cc(O)c(Cl)cc1O | 66% (active)
43 | Cc1ccc(-c2ccccc2)n1-c1ccc(Cl)c(C(=O)O)c1 | 3% (inactive)
44 | O=C(Nc1ccccc1)ON=C1c2ccccc2-c2ccccc21 | 42% (inactive)
45 | Cc1ccc(-c2noc(-c3cccc(I)c3)n2)cc1 | 7% (inactive)
46 | CC(NC(=O)CSCc1ccc(Cl)cc1)c1ccccc1 (stereo not drawn) | 6% (inactive)
47 | O=C1C(Cl)=CC(=NS(=O)(=O)c2ccccc2)C=C1Br | 26% (inactive)
48 | COc1ccc(Br)cc1/C=C1/SC(N2CCCCC2)=NC1=O | 14% (inactive)
49 | O=C(N/N=C/c1cccc(Br)c1)C(=O)N1CCCC1 | 15% (inactive)
50 | COc1ccc(C2=CC(=O)C=CC2=O)cc1 | 75% (active)
51 | COc1ccc(N=C(C)c2cc(Cl)ccc2O)cc1 | 31% (inactive)
52 | Cc1ccc(SCC(=O)N2CCCC2)cc1 | 6% (inactive)
53 | CC(/C=C(\NC(=O)c1ccccc1)C(=O)N/N=C/c1cccc([N+](=O)[O-])c1)=C\c1ccccc1 | 6% (inactive)
54 | CC1=NN(c2ccc(S(N)(=O)=O)cc2)C(=O)/C1=C\c1ccc(-c2ccc(Cl)c(C(=O)OC(C)C)c2)o1 | 59% (active)
55 | O=C(NCCCN1CCOCC1)/C(=C/c1ccc(-c2ccc(Cl)cc2)o1)NC(=O)c1ccccc1 | 0% (inactive)
56 | C=CCN(c1ccccc1C(=O)O)S(=O)(=O)/C=C/c1ccccc1 | 6% (inactive)
57 | O=C(Nc1ccc(Cl)c([N+](=O)[O-])c1)c1ccc(-c2ccc(Cl)c(Cl)c2)o1 | 7% (inactive)
58 | CCOc1ccc(C(=O)NC(=S)Nc2ccc3oc(-c4cccc(F)c4)nc3c2)cc1[N+](=O)[O-] | 58% (active)
